DAT uptake mod = changed hDAT dopamine uptake under cocaine IC80, either direction, primary screen, cocaine antagonist project, cell-based, LLC-PK1 hDAT, [14C]-dopamine uptake, MLSMR | Sodium-dependent dopamine transporter (Homo sapiens), Q01959 | LLC-PK1 hDAT cells, [14C]-dopamine uptake with cocaine IC80; actives deviate in either direction | B-score at 10 µM | actives 1.3% (n = 110,000);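 active = Z score or B-score, a plate-position-corrected score, falls beyond the plate's 99.7% confidence bounds, in either direction; inactive = both scores lie inside the 99.7% bounds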
Target sequence (Q01959 whole entry, looked up): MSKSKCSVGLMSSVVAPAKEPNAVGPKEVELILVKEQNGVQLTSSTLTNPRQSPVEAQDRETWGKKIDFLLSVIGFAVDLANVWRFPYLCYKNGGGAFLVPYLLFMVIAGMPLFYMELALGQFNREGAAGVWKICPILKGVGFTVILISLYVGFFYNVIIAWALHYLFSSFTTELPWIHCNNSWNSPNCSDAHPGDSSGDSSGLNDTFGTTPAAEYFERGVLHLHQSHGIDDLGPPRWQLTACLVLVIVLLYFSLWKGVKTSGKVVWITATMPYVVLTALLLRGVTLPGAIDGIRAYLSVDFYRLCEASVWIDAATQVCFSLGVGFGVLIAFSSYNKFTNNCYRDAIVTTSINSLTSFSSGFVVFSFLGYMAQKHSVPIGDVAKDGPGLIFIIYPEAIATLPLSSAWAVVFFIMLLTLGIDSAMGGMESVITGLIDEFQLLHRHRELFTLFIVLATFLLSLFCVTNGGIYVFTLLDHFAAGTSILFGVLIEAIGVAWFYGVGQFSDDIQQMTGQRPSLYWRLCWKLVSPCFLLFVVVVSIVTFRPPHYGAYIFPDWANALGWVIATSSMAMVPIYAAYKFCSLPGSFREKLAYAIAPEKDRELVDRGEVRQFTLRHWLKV
EphB4 antag = EphB4-ephrin-B2 interaction antagonists, primary screen, biochemical, TNYL-RAW peptide probe, fluorescence polarization; Ephrin type-B receptor 4 (Homo sapiens), P54760; EphB4 LBD / TNYL-RAW-Alexa532 peptide; actives 0.15% (n = 97,000); AID 720, 2007; inhibition, % at 7 µM;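 active = inhibition above the screen-wide mean inhibition plus 3 SD, cut at about 15% in these data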
D1 allo mod = D1 CRE-luciferase signal change, two-sided – cell-based, HEK293 D1, dopamine EC30, D1 allosteric modulator project, primary screen | B-score at 10 µM | actives 5.9% (n = 58,000) | D(1A) dopamine receptor (Homo sapiens), P21728 | dopamine EC30 potentiation; actives deviate in either direction;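 active = luminescence count or its row- and column-corrected plate score outside the 99.7% band of the plate's sample wells, on either side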
A number is an active result; – = inactive; · = not tested or not shown. The full list was thinned out, with hits kept by preference.

SMILES	DAT uptake mod	EphB4 antag	D1 allo mod
O=C1c2ccccc2C(O)(c2ncc[nH]2)N1CCc1ccccc1 (centres undefined)	–	–	·
Cc1cc(C(=O)CSc2nnc(-c3cccnc3)n2-c2ccccc2F)c(C)n1CC1CCCO1 (centres undefined)	–	–	·
CCOc1ccc2nc(NC(=O)COC)sc2c1	–	·	–
CCOc1ccc2nc(NC(=O)c3ccoc3C)sc2c1	–	–	-5.6
CCOc1ccc(S(=O)(=O)NCc2ccncc2)cc1	-2.7	–	·
COc1ccc(NS(=O)(=O)c2ccc(NC(=O)c3cnn4c(C(F)F)cc(-c5ccc(C)cc5)nc34)cc2)cc1	–	–	·
COc1cc(CN2CCN(S(=O)(=O)c3ccc(NC(C)=O)cc3)CC2)cc(OC)c1O	–	·	–
CN1CCN(c2nc(-c3ccncc3)nc3ccccc23)CC1	–	–	-3.8
COC(=O)c1oc2ccccc2c1NC(=O)CN1CCCC1	–	·	13
COc1ccc(-c2cc(-c3ccc(Br)cc3)nc3ncnn23)cc1OC	–	–	·
COC(=O)CCC(=O)c1oc2ccccc2c1N	–	–	–
O=C(CN1C(=O)NC2(CCCC2)C1=O)NCCC1=CCCCC1	–	16	·
CCN(CC)c1ccc2cc(-c3nc4ccccc4[nH]3)c(=O)oc2c1	–	–	-3.6
c1coc(-c2nn3c(Cn4nnc5ccccc54)nnc3s2)c1	–	–	–
COc1ccc(-c2ccc(Nc3ccc(C(=O)N4CCOCC4)cc3)nn2)cc1OC	–	–	·
O=C(Nc1ccc2nc(-c3ccco3)[nH]c2c1)c1ccco1	3	–	–
COc1ccc(C2=Nn3c(nnc3C3CCCCC3)SC2)cc1OC	–	–	·
O=C1C2C3C=CC(C3)C2C(=O)N1/N=C/c1cn(Cc2ccccc2)c2ccccc12 (centres undefined)	–	–	·
Cc1ccc(CNC(=O)CSc2nc3ccccc3c3nc(C)nn23)cc1	–	–	·
CC(C)(OC1OC(CO)C(O)C(O)C1O)[C@H]1Oc2ccc3ccc(=O)oc3c2[C@H]1O (some centres undefined)	–	·	·
O=C(COc1ccc(Cl)cc1)N/N=C/CCc1ccccc1	–	–	·
CCCCCn1c(=O)[nH]c2cc(C(=O)NCCN3CCOCC3)ccc2c1=O	·	–	–
CCOC(=O)N1CCN(C(=O)c2ccc(Cn3c(=S)[nH]c4cc5c(cc4c3=O)OCO5)cc2)CC1	–	–	-4.1
CCN(CC)c1ccc(NC(=O)c2ccc(Br)o2)cc1	–	·	–
CCOCC(=O)Nc1nnc(Cc2ccc(OC)cc2)s1	–	–	·
SMILES	DAT uptake mod	EphB4 antag	D1 allo mod
CC(=O)c1c(C)[nH]c(C(=O)NCCc2ccccc2)c1C	–	–	-3.46
CC(=O)Nc1ccc(S(=O)(=O)N(Cc2ccccc2)C(C)C)cc1	–	–	·
Cc1ccc(CNC(=O)C(C)OC(=O)c2cccs2)cc1 (centres undefined)	–	–	·
CC1(C)CN(c2ccccc2)N(Cc2ccc(F)cc2)C1=O	–	–	·
O=C(O)c1cc2nc3c(c(C(F)(F)F)n2n1)CCc1ccccc1-3	–	–	-4.5
C=CCNCC(=O)NN=C(c1ccccc1)c1ccccc1	–	–	·
O=C(c1cc(-c2cccc(O)c2)on1)N1CCCCC1	–	·	-4.8
c1ccc(Cc2nc3ccccc3o2)cc1	–	–	·
Cc1c(NC(=O)c2n[nH]c(=O)c3ccccc23)c(=O)n(-c2ccccc2)n1C	–	–	·
CC(=O)Nc1ccc(N2C(C(C)=O)=NN(c3ccc(Cl)cc3)C2c2sccc2C)cc1 (centres undefined)	–	17	·
c1ccc(-c2nc(N3CCCCCC3)c3ccccc3n2)nc1	2.1	–	–
CSc1nc(N)nc(SCCS(=O)(=O)c2ccc(Cl)cc2)c1C#N	6.1	–	–
O=S(=O)(NCc1ccccc1)c1cccs1	–	–	·
CCOC(=O)C1=C(C)N(CCCC(=O)NCc2ccc3c(c2)OCO3)C(=O)NC1c1ccc(Br)cc1 (centres undefined)	–	·	·
COc1ccc(C(=O)Nc2cc(OC)cc(OC)c2)cc1	1.7	–	–
Clc1ccc(-c2nnc(SCc3ccon3)o2)c(Cl)c1	–	–	-4.7
O=C1CSC(c2ccccc2)N1c1nnc(C23CC4CC(CC(C4)C2)C3)s1 (centres undefined)	–	–	·
O=C(Nc1cc(Oc2ccccc2)cc([N+](=O)[O-])c1)C12CC3CC(C1)CC(n1cnc(Cl)n1)(C3)C2	·	–	·
CN1C(C(=O)NCc2ccc(OC(F)(F)F)cc2)CC2Cn3c(nc4cc5ccccc5cc43)C21 (centres undefined)	–	·	·
COc1ccccc1Nc1nc(N)nc(CN2CCC(Cc3ccccc3)CC2)n1	–	–	–
COc1ccc(CNc2nc3nc(C)c(Cl)c(C)n3n2)cc1OC	–	–	6.2
CCN1N=C(c2ccccc2)Cn2c1nc1ccccc12	–	–	·
Cc1ccnc(N/C=C(\C#N)c2nc(-c3cccc(Br)c3)cs2)c1	–	–	·
Cc1ccc(C2C(C=Nc3c(C)n(C)n(-c4ccccc4)c3=O)=C(c3ccccc3)Oc3ccccc32)cc1 (centres undefined)	–	–	·
Cc1ccc(C2(C)NC(=O)N(CC(=O)NCCC3=CCCCC3)C2=O)cc1 (centres undefined)	–	–	·
SMILES	DAT uptake mod	EphB4 antag	D1 allo mod
O=C(Nc1cnc2ccccn2c1=O)c1ccc(Cl)cc1	–	–	·
CCC1(C)Cc2c(C#N)c(N)n(N)c(=S)c2CO1 (centres undefined)	–	–	–
CN1CCN(c2ccc(NC(=O)c3ccc4c(c3)OCO4)cc2)CC1	–	–	-5.1
N=c1c2c(ncn1CCN1CCOCC1)Oc1ccc3ccccc3c1C2c1ccccc1 (centres undefined)	–	–	·
COC(=O)c1onc(-c2c(C)cc(C)cc2C)c1C(=O)OC	–	–	·
COc1ccc2c(C=Nc3c(C)n(C)n(-c4ccccc4)c3=O)c(O)n(Cc3ccco3)c(=O)c2c1	4.2	–	–
CCOC(=O)CCN(Cc1cccs1)S(=O)(=O)c1ccc(F)cc1	–	–	–
Cc1ccc(S(=O)(=O)NCc2cn3c(C)csc3n2)cc1	–	–	·
N#CC1=C(C2CC2)CC(c2ccccc2)C(C#N)=C1N (centres undefined)	–	–	–
CCN(CC)c1ccc(C2C(C(=O)OCCOC(C)C)=C(C)NC3=C2C(=O)CCC3)cc1 (centres undefined)	–	–	–
CCCCCC(=O)N1CC2(CC(c3cccc(NC(=O)COc4ccc(Cl)cc4)c3)=NO2)C[C@@H]1C(N)=O (some centres undefined)	3.1	·	·
CCC(=O)Nc1cc2nn(-c3ccc(OC)cc3)nc2cc1C	–	·	-5
CCN(c1ccc(NC(=O)CN2C(=O)NC3(CCOc4ccccc43)C2=O)cc1)C(C)C (centres undefined)	–	–	·
COc1ccc2nc(NC(=O)Nc3ccccc3)sc2c1	–	·	·
COc1cc2c(C(=O)N3CCN(c4cccc(Cl)c4)CC3)cn(CC(C)C)c(=O)c2cc1OC	–	–	·
O=C1c2ccccc2N2C(=O)c3ccccc3[C@H]2N1c1ccccc1	-2.7	–	·
COCCOC(=O)C1=C(C)NC2=C(C(=O)CCC2)C1c1ccc(N(C)C)cc1 (centres undefined)	3.1	–	–
CCCCOc1ccc(S(=O)(=O)NNC(=O)C2Cc3c(ccc4ccccc34)O2)cc1 (centres undefined)	–	–	·
CCN(CC(=O)N1CCc2ccccc2C1)S(=O)(=O)c1ccc2ccccc2c1	–	–	·
CC1=Nc2ccccc2/C1=C\c1nc(-c2ccc(C(F)(F)F)cc2)oc1O	–	25	·
Clc1ccc(Nc2ncnc3c2cnn3-c2ccccc2)cc1	–	·	–
COc1ccc(/C=C/c2ccccc2)cc1[C@H]1[C@H]2C=CC[C@@H](C)[C@@H]2C(=O)N1Cc1ccccc1	–	·	·

Screens: PubChem BioAssay, several laboratories
